# Source: PubChem
# D2 PAM-1: positive allosteric modulators of human D2 dopamine receptor; P14416; HEK293 T-REx D2, calcium flux, EC20 dopamine potentiation; potentiation, % at 10 µM; 340,000 compounds, 0.34% hits; AID 485347;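 active = potentiation over 3 SD above the plate norm, cut at about 30% in these data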; note: 0% is about no effect
# Target sequence (P14416 whole entry, looked up): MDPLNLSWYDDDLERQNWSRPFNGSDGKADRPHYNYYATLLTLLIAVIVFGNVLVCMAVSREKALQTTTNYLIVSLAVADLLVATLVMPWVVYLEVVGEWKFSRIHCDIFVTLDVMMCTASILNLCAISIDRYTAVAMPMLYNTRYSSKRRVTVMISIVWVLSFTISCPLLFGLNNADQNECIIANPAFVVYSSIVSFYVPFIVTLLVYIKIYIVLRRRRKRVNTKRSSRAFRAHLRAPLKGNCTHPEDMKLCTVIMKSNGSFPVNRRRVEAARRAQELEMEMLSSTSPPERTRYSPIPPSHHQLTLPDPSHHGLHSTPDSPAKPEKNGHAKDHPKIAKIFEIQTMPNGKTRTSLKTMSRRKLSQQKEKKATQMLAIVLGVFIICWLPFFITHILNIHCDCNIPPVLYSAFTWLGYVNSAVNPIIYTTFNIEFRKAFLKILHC
#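 Primary screen. Calcium kinetics in induced HEK293 T-REx D2 cells: compound pre-addition 180 s, EC20 dopamine, 180 s more.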
# D2 ag-1: human D2 receptor agonism in beta-arrestin assay; P14416; DiscoveRx PathHunter D2 beta-arrestin, luminescence, 90 min; 100% = 57 uM dopamine signal; activation, % (test concentration not listed); 360,000 compounds, 0.084% hits; AID 624465; in the data active = activation above about 40%; inconclusive = between about 15% and that limit
#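 Agonist mode: compounds alone added to overnight-plated D2 PathHunter cells for 90 min at 37 C, with 57 uM final dopamine (EC100) defining full response. Beta-arrestin recruitment detected by chemiluminescent reagent, read after 1 h at ambient temperature.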
# D2 antag: antagonizes the human D2 dopamine receptor. P14416. HEK293 TREx D2 cells, calcium flux, dopamine EC80. inhibition, % at 10 µM. 340,000 compounds, 2% hits. AID 485344; in the data active = inhibition above about 30%; inactive = below that, where a call was filed; note: 0% is about no effect
#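 Calcium mobilization kinetics were recorded at 1 s intervals in tetracycline-induced HEK293 T-REx D2 cells, first for 180 s after compound addition and then 180 s after EC80 dopamine.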
# D2 ag-2: activates the human D2 dopamine receptor | AID 485358 | HEK293 T-REx D2 cells, calcium flux agonist mode | activation, % at 2 µM | 340,000 compounds, 0.53% hits;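 active = activation over 3 SD above normal in the single-dose calcium agonist read, cut at about 30% in these data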; note: 0% is about no effect
#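 Tetracycline-induced HEK293 T-REx cells with force-coupled D2 receptor, plated overnight at 30 C, loaded with no-wash calcium dye. After a 10 s baseline, compound was pin-added and calcium flux read kinetically for 180 s; calcium rises flagged agonists.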
# D2 PAM-2: positive allosteric modulators of human D2 dopamine receptor. 360,000 compounds, 0.23% hits. P14416. potentiation, % (concentration not given with the values). DiscoveRx D2 beta-arrestin cells, luminescence, 90 min; 100% = 57 uM dopamine signal. AID 624464; in the data active = potentiation above about 50%; inconclusive = mostly about 30% to 49%
#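 PathHunter beta-arrestin assay in DiscoveRx D2 cells. Compounds were added with an EC20 of dopamine (50 nM final) for 90 min at 37 deg C. Luminescence was read 1 h after detection reagent, with 57 uM dopamine as the EC100 control.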
# Numbers without * were called inactive; ? = inconclusive; / = no result shown. Most compounds without a hit are left out; they make up all but 2.4% or so of the library.
SMILES,D2 PAM-1,D2 ag-1,D2 antag,D2 ag-2,D2 PAM-2
Cc1ccc(C(=O)c2coc3c2C(=O)C(=O)c2ccccc2-3)cc1,7,?,-3,-1,64*
C=CCn1c(SCC(=O)N2c3ccccc3Sc3ccccc32)nnc1-c1ccco1,-7,2,-9,-1,-4
COc1ccc(Cl)cc1C(=O)N1CCN(c2ccccn2)CC1,-9,-2,-6,0,-5
COc1ccc(C(CNC(=O)c2cc3ccccc3o2)N2CCCC2)cc1 (centres undefined),-29,-1,79*,1,-5
Cc1noc(C)c1COc1ccc(C(=O)OC(C)C(=O)Nc2ccc(N3CCOCC3)cc2)cc1 (centres undefined),1,-1,45*,-2,1
Nc1nnc(SCC(=O)Nc2nccs2)s1,-5,-3,5,2,1
N/C(=N\OC(=O)c1cccs1)c1ccc(Cl)cc1,-6,50*,-7,0,?
CCOc1ccccc1C(=O)N(Cc1cc(OC)c(OC)c(OC)c1)c1ccccn1,-1,/,/,3,/
CC1CCCN(c2nc3c(c(=O)n(C)c(=O)n3C)n2CCSc2nc3ccccc3o2)C1 (centres undefined),30*,-2,-11,-1,-5
CCOc1ccc(Cc2onc3c2C(=O)CC(C)(C)C3)cc1OCC,38*,1,1,-1,3
Cc1ccc(SCC(=O)OCC(=O)N(C)CC(=O)Nc2ccc(F)cc2)cc1C,6,0,38*,12,10
Cc1ccc(O)c(C(CC(=O)NCC2(c3ccccc3)CCCC2)c2ccccc2)c1 (centres undefined),-3,/,/,-1,/
COc1ccc(CC2(CO)CCN(C/C=C/c3ccccc3OC)CC2)cc1,8,-1,-9,1,-7
Cc1cc(C)nc(Sc2c(C)n[nH]c2C)n1,-3,1,32*,1,-9
CC(C)CC(=O)Nc1nc2nc(-c3ccccc3)cc(=O)n2[nH]1,-24,/,/,-1,/
CCOc1ccc(OCc2cccc(C(=O)O)c2)cc1,-1,3,-16,0,-1
Cc1ccc2nc(SCC(=O)c3ccc(Cl)cc3)nc(=O)n2c1,13,-5,32*,-1,-1
Cc1ccc(NC(=O)c2ncn(CCCN3CCN(c4ccccn4)CC3)n2)cc1C,/,0,/,/,-12
CC1CCN(C(=O)CSc2nnc(NC(=O)Nc3ccccc3)s2)CC1,-5,/,/,1,/
CC1(C)CC(=O)c2cc(OCC(=O)NCCN3CCCc4ccccc43)ccc2O1,-20,2,-10,34*,-20
O=C1Nc2ccccc2CCc2ccccc21,-2,2,36*,0,0
CCCn1c(SCC(=O)N2CCc3ccccc32)nnc1-c1ccco1,2,-3,-10,1,-8
CC(C)(C)N(Cc1ccccc1)C(=O)COC(=O)C1CCN(c2ccc(C(F)(F)F)cn2)CC1,59*,-6,-17,0,-15
C=CCn1c(C)cc(C(=O)CSc2nnc(-c3cccc(S(=O)(=O)N(CC)CC)c3)o2)c1C,39*,-3,-20,0,-12
O=C(CCc1nc2ccccc2c(=O)[nH]1)Nc1ccc(N2CCCCC2)cc1,-3,1,77*,-5,-10
SMILES,D2 PAM-1,D2 ag-1,D2 antag,D2 ag-2,D2 PAM-2
CCOC(=O)c1cnn(CCOC(=O)Cc2cccs2)c1NC(=O)Cc1cccs1,2,-3,34*,0,-4
CC(=O)c1ccccc1OCCCOc1cccc2cccnc12,/,4,/,/,77*
CCc1ccc(N2CC(C)Cn3c2nc2c3c(=O)n(CC(=O)O)c(=O)n2C)cc1 (centres undefined),0,/,/,0,/
COc1ccccc1C(=O)N1CCN(Cc2nc3cc([N+](=O)[O-])ccc3n2C)CC1,-4,-4,36*,0,-10
COc1ccc(C(CNC(=O)c2cc3c(s2)CCC(C)C3)N2CCCC2)cc1 (centres undefined),-25,-1,72*,0,-8
COc1ccc(CNC(=O)Nc2cccc(C(F)(F)F)c2)cc1OC,-9,-1,46*,3,-28
Cc1c(C(=O)N(C)c2cccc(C(F)(F)F)c2)sc2nc3n(c(=O)c12)CCCCC3,-1,/,/,1,/
Cc1ccc(C(=O)N2CCN(Cc3cc(=O)n4nc(-c5ccccc5)sc4n3)CC2)cc1,11,/,/,1,/
Brc1ccc(-c2cn3c(n2)CCc2ccc4cccnc4c2-3)cc1,32*,3,-6,-1,-12
O=C(NC1CCCCC1)C(c1ccncc1)N(C(=O)c1csnn1)c1ccc(F)cc1 (centres undefined),-1,-1,37*,1,-14
COc1cccc(NC(=O)C(C)n2c(=O)cc(C(F)(F)F)c3c(C)nn(C)c32)c1 (centres undefined),-14,/,/,0,/
O=C(O)CCS(=O)(=O)c1ccccc1Cl,16,-5,39*,1,-10
CCOC(=O)c1cc(NC(=O)c2ccc(C)cc2)c(=O)n2c1oc1ccc(Cl)cc12,-2,/,/,-1,/
Cc1ccccc1NC(=O)c1ccc(N(Cc2ccccc2)S(C)(=O)=O)cc1,2,/,/,/,/
COC(=O)c1nnn(CC(=O)Nc2cc(F)ccc2F)c1C(=O)OC,-3,/,/,-1,/
C/C(=N/Nc1ccc(C(=O)O)cc1)c1ccc(O)c(O)c1O,0,?,-6,0,85*
COc1ccc(CCNC(=O)CSC2=NS(=O)(=O)c3cc(Cl)ccc3N2)cc1OC,-1,-5,0,0,1
O=C(COC(=O)c1cccnc1Cl)c1ccc(Cl)s1,/,-9,/,/,-6
COc1cccc(N2CCN(c3ccc4nnc(CCC(=O)O)n4n3)CC2)c1,2,/,/,0,/
O=C(CNS(=O)(=O)c1ccccc1)OCC(=O)c1ccc([N+](=O)[O-])cc1,3,13,-6,0,11
CC(=O)Nc1ccc(OCC(O)CN2CCN(c3cc(Cl)ccc3C)CC2)cc1 (centres undefined),-25,-3,93*,19,-21
On1c(-c2ccccc2Cl)nc2ccccc21,11,-4,8,3,0
O=C(COC(=O)c1ccc(O)cc1O)Nc1ncc(Cl)cc1Cl,-1,5,31*,2,9
CC12CN3CC(C)(CN(C1)C3c1ccc(Br)cc1O)C2 (centres undefined),-22,-3,36*,1,-13
CCOc1ccc(CCNC(=O)CSCC(=O)Nc2ccc(OC)cc2)cc1OCC,8,-1,31*,-1,1
COc1cccc(-n2c(-c3ccco3)nc3nc4ccccc4nc32)c1,-13,-3,4,0,-2
CSC1=NSC2=NC(=O)/C(=C\c3coc4ccccc4c3=O)C(=N)N12,-8,3,30,110*,7
COc1ccccc1NC(=O)CN1CCN(CC(=O)Nc2ccc(F)cc2)CC1,-2,-3,4,0,-5
